Measurements reported in PubChem BioAssay AID624139 (Broad Institute, 2012).
Among all 17,000 compounds or so, about 220 (1.3%) were called active.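 How the source made its calls: active means spot fluorescence over background significantly raised, with a chance value under 7% in all four replicate spots of the compound; inactive means the rest.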 Many of the other results were omitted from the sample, so actives are more common in it than they were.

target: Nuclear factor NF-kappa-B p105 subunit (Homo sapiens) (UniProt P19838); assay: small molecules binding NF-kappa-B p105/p50 – biochemical, small molecule microarray, anti-His fluorescence, primary screen (AID 624139);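 further: probe protein is his-tagged human p50 processed subunit at 1 µg/ml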
Sequence (P19838 1-433 limits assumed): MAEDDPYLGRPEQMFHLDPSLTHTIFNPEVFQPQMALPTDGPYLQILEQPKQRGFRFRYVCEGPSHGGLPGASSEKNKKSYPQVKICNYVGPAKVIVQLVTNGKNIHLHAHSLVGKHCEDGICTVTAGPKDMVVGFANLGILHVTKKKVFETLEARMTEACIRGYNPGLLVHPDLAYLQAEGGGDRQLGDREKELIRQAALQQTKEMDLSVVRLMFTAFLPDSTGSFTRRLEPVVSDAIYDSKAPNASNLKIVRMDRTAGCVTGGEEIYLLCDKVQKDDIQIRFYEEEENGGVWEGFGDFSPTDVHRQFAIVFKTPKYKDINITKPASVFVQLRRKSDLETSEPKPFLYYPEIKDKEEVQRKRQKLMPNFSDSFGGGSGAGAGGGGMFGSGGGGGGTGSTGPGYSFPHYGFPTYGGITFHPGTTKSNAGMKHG

Row | Compound | outcome
1 | COc1ccc(NC(=O)Nc2cccc3c2O[C@H](CN(C)S(=O)(=O)c2cccs2)[C@H](C)CN([C@@H](C)CO)C3=O)cc1 | inactive
2 | C[C@@H]1CCCCO[C@@H](CN(C)Cc2ccncc2)[C@H](C)CN([C@H](C)CO)C(=O)c2cc(N(C)C)ccc2O1 | inactive
3 | C[C@@H]1CN([C@H](C)CO)C(=O)Cc2cc(NS(=O)(=O)c3cccs3)ccc2O[C@H]1CN(C)C(=O)Nc1ccc2c(c1)OCO2 | inactive
4 | C[C@H](CO)N1C[C@H](C)[C@@H](CN(C)CC2CC2)Oc2ccc(NC(=O)Nc3ccccc3)cc2CC1=O | inactive
5 | COC(=O)c1c(CC[C@@H](CO)NC(=O)Nc2ncn[nH]2)oc(C(=O)Cc2ccccc2)c1C(=O)OC | inactive
6 | C[C@H](CO)N1C[C@H](C)[C@H](CN(C)C(=O)CCC(F)(F)F)OCCCC[C@H](C)Oc2ccc(NS(C)(=O)=O)cc2C1=O | inactive
7 | C[C@@H]1CN([C@H](C)CO)C(=O)c2cc(NS(=O)(=O)c3cccs3)ccc2O[C@@H](C)CCCCO[C@@H]1CN(C)S(=O)(=O)c1cccs1 | inactive
8 | C[C@H]1CN([C@@H](C)CO)C(=O)c2cccc(NC(=O)Nc3ccc(C(F)(F)F)cc3)c2O[C@H]1CN(C)C(=O)NC1CCCCC1 | active
9 | C[C@@H]1CN([C@H](C)CO)C(=O)Cc2cc(NC(=O)C3CC3)ccc2O[C@H]1CN(C)Cc1ccc(Cl)c(Cl)c1 | active
10 | C[C@H]1CCCCO[C@@H](CN(C)Cc2ccc(C(=O)O)cc2)[C@@H](C)CN([C@@H](C)CO)C(=O)c2cc(NS(C)(=O)=O)ccc2O1 | inactive
11 | O=C1c2ccccc2C(=O)N1CCCn1c2ccccc2c2nc3ccc([N+](=O)[O-])cc3cc21 | inactive
12 | C[C@@H]1CN([C@H](C)CO)C(=O)Cc2cc(NC(=O)Cc3ccccc3)ccc2O[C@H]1CN(C)S(=O)(=O)c1cccs1 | inactive
13 | C[C@@H]1CCCCO[C@@H](CN(C)C(=O)c2ccccc2)[C@H](C)CN([C@@H](C)CO)C(=O)c2cc(NS(C)(=O)=O)ccc2O1 | inactive
14 | Cc1noc(C)c1S(=O)(=O)Nc1ccc2c(c1)C(=O)N([C@@H](C)CO)C[C@@H](C)[C@H](CN(C)C(=O)NC(C)C)OCCCC[C@@H](C)O2 | active
15 | C[C@@H]1CN([C@@H](C)CO)C(=O)c2cc(NS(=O)(=O)c3cn(C)cn3)ccc2O[C@@H]1CN(C)C(=O)NC1CCCCC1 | inactive
16 | CC(=O)OC[C@H]1O[C@@H](Oc2c(-c3ccc(O)c(O)c3)oc3cc(O)cc(O)c3c2=O)[C@H](O)[C@@H](O)[C@@H]1O | inactive
17 | C[C@@H]1CN([C@@H](C)CO)C(=O)c2cccc(NC(=O)Nc3ccc(F)cc3)c2O[C@H]1CN(C)C(=O)Nc1ccc(F)cc1 | inactive
18 | Cc1noc(C)c1S(=O)(=O)Nc1ccc2c(c1)C(=O)N([C@H](C)CO)C[C@H](C)[C@H](CN(C)C(=O)CCC(F)(F)F)OCCCC[C@H](C)O2 | active
19 | CC(C)NC(=O)Nc1cccc2c1O[C@H](CN(C)Cc1ccccc1)[C@H](C)CN([C@H](C)CO)C2=O | inactive
20 | CC(C)NC(=O)Nc1ccc2c(c1)C(=O)N([C@H](C)CO)C[C@H](C)[C@H](CN(C)C(=O)CCC(F)(F)F)OCCCC[C@H](C)O2 | inactive
21 | COc1ccc([Si](C)(C)[C@@H]2[C@@H](CCO)O[C@]3(C(=O)N(Cc4ccccc4)c4ccc(N5CCC5=O)cc43)[C@H]2C)cc1 | inactive
22 | COc1cc(/C=C/C(=O)NCCc2ccc(O)cc2)ccc1O | inactive
23 | COc1cccc(/C=C(\C#N)C(=O)Nc2c(C)n(C)n(-c3ccccc3)c2=O)c1 | inactive

Row | Compound | outcome
24 | C[C@H](CO)N1C[C@H](C)[C@H](CN(C)Cc2ccncc2)Oc2ccc(NC(=O)Nc3ccc(F)cc3)cc2C1=O | inactive
25 | O=C1CC(C(=O)Nc2cccc(C(=O)O)c2)C(c2ccccc2)O1 (centres undefined) | inactive
26 | Cc1ccc(C(=O)NCCNS(=O)(=O)c2ccccc2)cc1 | inactive
27 | C[C@@H]1CN([C@@H](C)CO)C(=O)Cc2cc(NC(=O)Cc3ccccc3)ccc2O[C@H]1CN(C)Cc1ccc(C(=O)O)cc1 | inactive
28 | C[C@H](CO)N1C[C@H](C)[C@@H](CN(C)C(=O)Nc2cccc3ccccc23)Oc2c(NS(=O)(=O)c3ccccc3)cccc2C1=O | inactive
29 | C[C@H](CO)N1C[C@H](C)[C@@H](CN(C)S(=O)(=O)c2cn(C)cn2)Oc2ccc(NS(=O)(=O)c3cn(C)cn3)cc2C1=O | inactive
30 | O=C(N1CCCCC1)[C@@]1(CCS(=O)(=O)c2ccccc2)N=C(c2ccc(OCCCO)cc2)O[C@H]1c1ccccc1 | inactive
31 | COc1ccc(CN(C)C[C@@H]2Oc3ccc(NC(=O)c4ccncc4)cc3CC(=O)N([C@H](C)CO)C[C@H]2C)cc1 | inactive
32 | Cc1noc(C)c1NC(=O)N(C)C[C@@H]1OCCCC[C@H](C)Oc2ccc(NC(=O)CCC(F)(F)F)cc2C(=O)N([C@@H](C)CO)C[C@@H]1C | inactive
33 | Cc1noc(C)c1S(=O)(=O)N(C)C[C@H]1Oc2ccc(NC(=O)Nc3cccc4ccccc34)cc2CC(=O)N([C@@H](C)CO)C[C@H]1C | inactive
34 | COCCOC(=O)N1C(=O)[C@@]2(c3cc(C#CCC(C(=O)OC)C(=O)OC)ccc31)[C@H](c1ccc(OCCO)cc1)N1[C@H](c3ccccc3)[C@H](c3ccccc3)OC(=O)[C@H]1[C@@H]2C(=O)NC[C@H](O)c1ccccc1 | inactive
35 | CN(C)Cc1c(O)ccc2occ(C(O)c3ccccc3)c12 (centres undefined) | inactive
36 | C[C@H](CO)N1C[C@H](C)[C@@H](CN(C)C(=O)NC2CCCCC2)Oc2c(NC(=O)Nc3ccc(F)cc3)cccc2C1=O | inactive
37 | C[C@@H]1CN([C@H](C)CO)C(=O)c2cccc(NS(=O)(=O)c3cn(C)cn3)c2O[C@H]1CN(C)S(=O)(=O)c1ccc(Cl)cc1 | inactive
38 | Cc1cc(C)cc(Oc2c(C(F)(F)F)oc3cc(OCC(=O)O)ccc3c2=O)c1 | active
39 | OC(COc1ccc2ccccc2c1)Cn1cncn1 (centres undefined) | inactive
40 | C[C@H]1CN([C@@H](C)CO)C(=O)c2cc(NC(=O)Nc3cccc4ccccc34)ccc2O[C@@H]1CN(C)C | inactive
41 | C[C@@H]1CCCCO[C@H](CN(C)C(=O)CCCN(C)C)[C@@H](C)CN([C@@H](C)CO)C(=O)c2cc(NC(=O)c3ccncc3)ccc2O1 | inactive
42 | CCOC(=O)c1nnn(-c2nonc2-n2cccc2)c1CN1CCOCC1 | inactive
43 | O=C1O[C@@H](c2ccccc2)[C@@H](c2ccccc2)N2[C@@H](c3ccccc3OCCO)[C@]3(C(=O)Nc4ccccc43)[C@@H](C(=O)N3CCCCCCC3)[C@H]12 | inactive
44 | Cc1noc(C)c1S(=O)(=O)Nc1ccc2c(c1)C(=O)N([C@H](C)CO)C[C@H](C)[C@@H](CN(C)C(=O)CCC(F)(F)F)OCCCC[C@H](C)O2 | inactive
45 | C[C@H]1CN([C@@H](C)CO)C(=O)CCCn2cc(nn2)CO[C@@H]1CN(C)S(=O)(=O)c1ccc(-n2cccn2)cc1 | inactive
46 | CNC[C@H]1Oc2ccc(NC(=O)Nc3ccc(F)cc3)cc2C(=O)N([C@@H](C)CO)C[C@@H]1C | inactive

Row | Compound | outcome
47 | C[C@@H]1CN([C@@H](C)CO)C(=O)c2cc(NC(=O)C3CCCCC3)ccc2O[C@@H](C)CCCCO[C@@H]1CN(C)C(=O)Nc1ccccc1 | inactive
48 | CCCCc1nn(-c2ccccc2C(F)(F)F)c(=O)n1Cc1ccc(-c2ccccc2S(=O)(=O)NC(=O)c2sccc2C)cc1 | active
49 | CC(C)NC(=O)N(C)C[C@@H]1OCCCC[C@@H](C)Oc2ccc(NC(=O)Nc3ccccc3)cc2C(=O)N([C@H](C)CO)C[C@@H]1C | inactive
50 | CC(C)(C)[C@H]1C=C(C(=O)NCc2ccccc2)O[C@@H](OCc2ccc(CO)cc2)C1 | inactive
51 | COc1ccc(C#Cc2ccc3c(c2)[C@]2(C(=O)N3)[C@H](C(=O)N3CCc4cc(OC)c(OC)cc4C3)[C@H]3C(=O)O[C@H](c4ccccc4)[C@H](c4ccccc4)N3[C@@H]2c2ccc(O)cc2)cc1 | active
52 | C[C@@H]1CCCCO[C@@H](CN(C)Cc2ccccc2)[C@H](C)CN([C@H](C)CO)C(=O)c2cc(NS(=O)(=O)c3cccs3)ccc2O1 | inactive
53 | C[C@H]1CN([C@@H](C)CO)C(=O)CCCn2nncc2CO[C@@H]1CN(C)Cc1ccc(Oc2ccccc2)cc1 | inactive
54 | C[C@@H]1CN([C@@H](C)CO)C(=O)Cc2cc(NC(=O)Cc3ccccc3)ccc2O[C@@H]1CN(C)C(=O)Nc1ccc2c(c1)OCO2 | inactive
55 | C[C@H]1CN([C@@H](C)CO)C(=O)c2cc(NC(=O)C3CC3)ccc2O[C@@H]1CN(C)S(=O)(=O)c1cn(C)cn1 | inactive
56 | O=C1C(=O)N(CCn2c3ccccc3c3nc4ccccc4nc32)c2ccccc21 | inactive
57 | Cc1ccc(S(=O)(=O)N(C)CC(=O)Nc2cccc(C(F)(F)F)c2)cc1 | inactive
58 | C[C@@H]1CN([C@@H](C)CO)C(=O)c2cc(NC(=O)Nc3ccc4c(c3)OCO4)ccc2O[C@@H](C)CCCCO[C@@H]1CN(C)Cc1ccccc1 | inactive
59 | C[C@H](CO)N1C[C@H](C)[C@H](CN(C)Cc2ccc(C(F)(F)F)cc2)Oc2ccc(NS(C)(=O)=O)cc2C1=O | inactive
60 | C[C@H]1CN([C@@H](C)CO)C(=O)Cc2cc(NC(=O)Nc3ccc(F)cc3)ccc2O[C@@H]1CN(C)C(=O)NC1CCCCC1 | inactive
61 | C[C@H](CO)N1C[C@H](C)[C@@H](CN(C)S(=O)(=O)c2cn(C)cn2)Oc2c(NC(=O)C3CC3)cccc2C1=O | inactive
62 | C[C@H](CO)N1C[C@H](C)[C@H](CN(C)S(=O)(=O)c2cn(C)cn2)Oc2c(NC(=O)C3CCOCC3)cccc2C1=O | inactive
63 | Cc1cccc(NC(=O)CN2C(=O)CNC2=O)c1 | inactive
64 | C[C@@H]1CN([C@H](C)CO)C(=O)c2cccc(NC(=O)Nc3ccccc3)c2O[C@@H]1CN(C)C(=O)NC1CCCCC1 | inactive
65 | COC(=O)C1=C[C@@H](O)[C@@H](O)[C@H](O[C@@H]2O[C@H](CO)[C@@H](O)[C@H](O)[C@H]2OC(=O)/C=C/c2ccccc2)C1 | inactive
66 | Cc1ccc(N(C(C)C(=O)Nc2ccc(Br)cc2F)S(C)(=O)=O)cc1C (centres undefined) | inactive
67 | C[C@@H]1CN([C@H](C)CO)C(=O)c2cccc(NC(=O)Nc3ccc(C(F)(F)F)cc3)c2O[C@H]1CN(C)S(=O)(=O)c1ccc(Cl)cc1 | inactive
68 | Cc1cc(C(=O)Nc2cccc3c2O[C@H](CN(C)C(=O)Nc2ccccc2)[C@@H](C)CN([C@H](C)CO)C3=O)n(C)n1 | inactive
69 | CCCN(C)C[C@@H]1Oc2ncc(C#Cc3ccccc3)cc2C(=O)N([C@H](C)CO)C[C@@H]1C | inactive
